Source: PubChem BioAssay (NCATS)
Several values for one entry are separate records, joined by “and”; a condition that tells them apart may be missing. Identical values can stand only once. Results filed as inconclusive are left out. A number with no mark means an inactive call. Activity calls are given as the source filed them. Calls follow the shape of the dose curve; as a rule, active = well fitted curve in the direction sought with a large enough effect; inconclusive = small, poorly fitted or top-dose-only effect, or another doubt; inactive = no such curve, though single readings can be large; an effect the other way counts as inactive or inconclusive.

Assay: qHTS assay to identify small molecule inhibitors of chordoma cells - UCH-1 (AID 1259355); also: nearly all actives have a fitted effect of over 55% in size; also: potency is read from the fitted curve at half-maximal effect
Conditions: UCH-1 chordoma viability, CellTiter-Glo, 48 h, combination; series mostly up to 46.1 µM; activity, negative = inhibition: at the top concentration
Summary of the method: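 A 48hr growth-inhibition format: each drug tested at 15 concentrations together with added auranofin, camptothecin, doxorubicin, rubitecan and topotecan, with cell viability quantified as CellTiter-Glo luminescence.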
% is scaled to controls: 0 for no effect and ±100 for the full control effect.

Structure (SMILES)	activity, negative = inhibition	Potency
OC[C@@H](O)[C@H]1O[C@@H]2O[C@@H](C(Cl)(Cl)Cl)O[C@@H]2[C@H]1O	-3.26% [at 46.1 µM, with auranofin plus four topoisomerase inhibitors]	–
O=C1C[C@@H]2OCC=C3CN4CC[C@]56c7ccccc7N1[C@H]5[C@H]2[C@H]3C[C@H]46 (tested in a mixture with another compound)	–	inactive
N#CC1(N2CCCCC2)CCCCC1	-28.5%	–
CN[C@H]1C[C@@H](N)[C@H](O)[C@@H](O[C@@H]2O[C@H](CO)[C@H](O)[C@@H]3OC4(O[C@H]23)O[C@H](C(N)CO)[C@H](O)[C@H](O)[C@H]4O)[C@@H]1O (stereo partly specified)	-22.9%	–
CCCN1CCCC2Cc3[nH]ncc3CC21 (stereo unspecified)	-4.82% [at 46.1 µM, with auranofin plus four topoisomerase inhibitors]	–
[O]=[Cr](=[O])([OH])[O][Cr](=[O])(=[O])[OH]	–	2.24 µM (active) and 4.47 µM (active)
CC(=O)OC1CN2CCC1CC2 (stereo unspecified)	-12.7% [at 46.1 µM, with auranofin plus four topoisomerase inhibitors]	–
O=C(OCCN1CCCCC1)C(O)(c1ccccc1)c1ccccc1	-12.2%	–
COCC(C)N(C(=O)CCl)c1c(C)csc1C (stereo unspecified)	-6.08% [at 46.1 µM, with auranofin plus four topoisomerase inhibitors]	–
C=CCC1(C(C)CCC)C(=O)N=C(S)NC1=O (stereo unspecified)	-17.7%	–
CCC/C=C/C=C/C(=O)O[C@H]1/C(=C/C(=O)OC)C[C@H]2C[C@H]([C@@H](C)O)OC(=O)C[C@H](O)C[C@@H]3C[C@H](OC(C)=O)C(C)(C)[C@](O)(C[C@@H]4C/C(=C/C(=O)OC)C[C@H](/C=C/C(C)(C)[C@]1(O)O2)O4)O3	-22.3% [at 46.1 µM, with auranofin plus four topoisomerase inhibitors]	–
OC(c1ccccc1)(c1ccccc1)C1CN2CCC1CC2 (stereo unspecified)	-14.9% [at 46.1 µM, with auranofin plus four topoisomerase inhibitors]	–
COC(COC(N)=O)C1=C(N2CC2)C(=O)C(C)=C(N2CC2)C1=O (stereo unspecified)	–	2.24 µM (active)
O=C1CN(O)C(c2ccccc2)=c2cc(Cl)ccc2=N1	-3.44%	–
Cn1sc(Cl)cc1=O	-15%	–
CCN1C[C@]2(COC)[C@H](O)C[C@H](OC)[C@@]34[C@@H]5C[C@@]6(O)[C@H](OC(=O)c7ccccc7)[C@@H]5[C@@](OC(C)=O)([C@@H]([C@H](OC)[C@H]23)[C@@H]14)[C@@H](O)[C@@H]6OC	3.18% [at 46.1 µM, with auranofin plus four topoisomerase inhibitors]	–
CCCCCl	23.2% [at 46.1 µM, with auranofin plus four topoisomerase inhibitors]	–
COc1ccc2c(c1OC)C(=O)OC2C1c2cc3c(cc2CCN1C)OCO3 (stereo unspecified)	-17.7%	–

Structure (SMILES)	activity, negative = inhibition	Potency
CC(=O)O[C@H]1CC[C@@]2(C)C(=CC[C@@H]3[C@@H]2CC[C@]2(C)C(=O)CC[C@@H]32)C1	-5.9% [at 20.6 µM]	–
C=CC[C@]1(O)CC[C@H]2[C@@H]3CCC4=CCCC[C@@H]4[C@H]3CC[C@@]21C	-17.5%	–
CCON=O	-20.2%	–
CC(C)(O)C1C2OC(=O)C1C1(O)CC3OC34C(=O)OC2C14C (stereo unspecified)	-4.74% [at 46.1 µM, with auranofin plus four topoisomerase inhibitors]	–
Clc1ccc(C(Cn2ccnc2)OCc2csc3c(Cl)cccc23)c(Cl)c1 (stereo unspecified)	-5% [at 20.6 µM, with auranofin plus four topoisomerase inhibitors]	–
N#CC(C#N)=Cc1cc(O)c(O)c(O)c1	1.05%	–
C=CCN1CC[C@]23c4c5ccc(O)c4O[C@H]2[C@@H](O)C=C[C@H]3[C@H]1C5	-1.16%	–
CCOC(=O)/C=C(C)/C=C/C[C@@H](C)CCCC(C)C	-7.84% [at 46.1 µM, with auranofin plus four topoisomerase inhibitors]	–
C[C@@H](Cc1ccccc1)N(C)C	-9.84%	–
CN1C2CCC1CC(OC(c1ccccc1)c1ccc(Cl)cc1)C2 (stereo unspecified)	-29.1% [at 46.1 µM, with auranofin plus four topoisomerase inhibitors]	–
[N-]=[N+]=CC(=O)OCC(N)C(=O)O (stereo unspecified)	9.78% [at 46.1 µM, with auranofin plus four topoisomerase inhibitors]	–
O=C1C2CC=CCC2C(=O)N1SC(Cl)(Cl)Cl (stereo unspecified)	–	12.6 µM (active)
C=CCN=C=S	-13.9% [at 46.1 µM, with auranofin plus four topoisomerase inhibitors]	–
CNC1(c2ccccc2Cl)CCCCC1=O (stereo unspecified)	–	inactive
O=c1[nH]cc(N(CCCl)CCCl)c(=O)[nH]1	-10.7%	–
Cc1cccc(C(C)c2cnc[nH]2)c1C (stereo unspecified)	-4.3%	–
O=S(=O)(O)c1cc(O)ccc1O	-13.8% [at 20.6 µM, with auranofin plus four topoisomerase inhibitors]	–
NCC(O)c1cccc(O)c1 (stereo unspecified)	-12% [at 46.1 µM, with auranofin plus four topoisomerase inhibitors]	–

Assay: qHTS assay to identify small molecule inhibitors of chordoma cells - UCH-2 (AID 1259356)
Conditions: UCH-2 chordoma viability, CellTiter-Glo ATP luminescence, 48 h; series mostly up to 46.1 µM; activity change, negative = inhibition: at the top concentration

Structure (SMILES)	activity change, negative = inhibition	Potency
OC[C@@H](O)[C@H]1O[C@@H]2O[C@@H](C(Cl)(Cl)Cl)O[C@@H]2[C@H]1O	5.01%	–
O=C1C[C@@H]2OCC=C3CN4CC[C@]56c7ccccc7N1[C@H]5[C@H]2[C@H]3C[C@H]46 (tested in a mixture with another compound)	–	inactive
N#CC1(N2CCCCC2)CCCCC1	12.5%	–
CN[C@H]1C[C@@H](N)[C@H](O)[C@@H](O[C@@H]2O[C@H](CO)[C@H](O)[C@@H]3OC4(O[C@H]23)O[C@H](C(N)CO)[C@H](O)[C@H](O)[C@H]4O)[C@@H]1O (stereo partly specified)	10.5%	–
CC(=O)OC1CN2CCC1CC2 (stereo unspecified)	6.53%	–
O=C(OCCN1CCCCC1)C(O)(c1ccccc1)c1ccccc1	-3.2%	–
COCC(C)N(C(=O)CCl)c1c(C)csc1C (stereo unspecified)	2.68%	–
CCC/C=C/C=C/C(=O)O[C@H]1/C(=C/C(=O)OC)C[C@H]2C[C@H]([C@@H](C)O)OC(=O)C[C@H](O)C[C@@H]3C[C@H](OC(C)=O)C(C)(C)[C@](O)(C[C@@H]4C/C(=C/C(=O)OC)C[C@H](/C=C/C(C)(C)[C@]1(O)O2)O4)O3	1.82%	–
OC(c1ccccc1)(c1ccccc1)C1CN2CCC1CC2 (stereo unspecified)	-23.5%	–
O=C1CN(O)C(c2ccccc2)=c2cc(Cl)ccc2=N1	-3.61%	–
Cn1sc(Cl)cc1=O	3.88%	–
CC(=O)O[C@H]1CC[C@@]2(C)C(=CC[C@@H]3[C@@H]2CC[C@]2(C)C(=O)CC[C@@H]32)C1	-7.02% [at 20.6 µM]	–
C=CC[C@]1(O)CC[C@H]2[C@@H]3CCC4=CCCC[C@@H]4[C@H]3CC[C@@]21C	10.6%	–
CCON=O	5.73%	–
Clc1ccc(C(Cn2ccnc2)OCc2csc3c(Cl)cccc23)c(Cl)c1 (stereo unspecified)	4.05% [at 20.6 µM]	–
C=CCN1CC[C@]23c4c5ccc(O)c4O[C@H]2[C@@H](O)C=C[C@H]3[C@H]1C5	-2.6%	–
CCOC(=O)/C=C(C)/C=C/C[C@@H](C)CCCC(C)C	5.28%	–
C[C@@H](Cc1ccccc1)N(C)C	6.66%	–
CN1C2CCC1CC(OC(c1ccccc1)c1ccc(Cl)cc1)C2 (stereo unspecified)	-26.5%	–
C=CCN=C=S	6.65%	–
CNC1(c2ccccc2Cl)CCCCC1=O (stereo unspecified)	–	inactive
O=c1[nH]cc(N(CCCl)CCCl)c(=O)[nH]1	-0.773%	–
Cc1cccc(C(C)c2cnc[nH]2)c1C (stereo unspecified)	0.278%	–
O=S(=O)(O)c1cc(O)ccc1O	11.1% [at 20.6 µM]	–
NCC(O)c1cccc(O)c1 (stereo unspecified)	-16.4%	–
